# The panel holds about 83,000 compounds, 20% with a hit somewhere; the sample as a whole holds those more often.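 Results are percent growth after 48 hours of single-concentration exposure. 100 means growth as in untreated cells, lower positive values show inhibition; negative values down to -100 show cell death.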 Unmarked numbers belong to inactive results. Active and inactive are the calls of the source. The calls were made as follows: active = growth percent below 10; inactive = the rest.
# Tests used:
# Test in all cases: NCI-60 one-dose screen, 48 h (100 = growth as untreated, 0 = no growth, -100 = all killed)
# T-47D breast = conditions: 10 µM unless noted
# BT-549 breast = conditions: 10 µM unless noted
# MDA-MB-435 melanoma = conditions: 10 µM unless noted
# SW-620 colon = conditions: 10 µM unless noted
# MCF7 breast = conditions: 10 µM unless noted
# HCT-116 colon = conditions: 10 µM unless noted
# HCC-2998 colon = conditions: 10 µM
# KM12 colon = conditions: 10 µM unless noted
SMILES,growth (T-47D breast),growth (BT-549 breast),growth (MDA-MB-435 melanoma),growth (SW-620 colon),growth (MCF7 breast),growth (HCT-116 colon),growth (HCC-2998 colon),growth (KM12 colon)
CC(C)(O)CC(=O)NCCn1ccc2ncnc(Nc3ccc(Oc4cccc(C(F)(F)F)c4)c(Cl)c3)c21,-18.8% (active),17.5%,14.3%,14.1%,14.3%,0.422% (active),-27.2% (active),9.88% (active)
O=C(Nc1cccc(Cl)c1)Nc1ncc(CCNc2ncnc3ccsc23)s1,-16.9% (active),0.164% (active),12.5%,62.6%,11.8%,17.9%,80.1%,11.4%
COc1ccc2c(c1OC)C(=O)O[C@@H]2[C@H]1c2c(c(C#CC#Cc3ccc(F)c(F)c3)c3c(c2OC)OCO3)CCN1C,69.6%,78.2%,89.7%,104%,94%,59.8%,88.5%,83%
CCOC(=O)C1=C(C)NC(=O)NC1c1cc(=O)oc2ccc(C)cc12 (configuration not stated),94.5%,111%,117%,108%,91.3%,100%,96.2%,101%
Cn1ncc(Cl)c1-c1cc(C(=O)N[C@H](CN)Cc2cccc(F)c2)sc1Cl,-24.7% (active),-4.28% (active),4.34% (active),39.8%,-11.7% (active),12.8%,-78.2% (active),1.36% (active)
COc1cc(Nc2ncc(F)c(Nc3ccc4c(n3)NC(=O)C(C)(C)O4)n2)cc(OC)c1OC,39%,34.1%,51.2%,59.5%,41.5%,59.3%,100%,12.3%
CC/C=C\C[C@H]1C/C=C2/C(=O)C=C[C@@H]2C/C=C\CCCC(=O)O1,39.7%,-20.4% (active),-45.5% (active),-51% (active),-1.97% (active),-67.5% (active),-79.4% (active),-68.7% (active)
O=C(c1ccccc1)C(c1ccccc1)N1CCOCC1 (configuration not stated),98.8%,110%,109%,103%,98.3%,102%,102%,99.1%
CO[C@H]1C[C@@H]2CC[C@@H](C)[C@@](O)(O2)C(=O)C(=O)N2CCCC[C@H]2C(=O)O[C@H]([C@H](C)C[C@@H]2CC[C@@H](OC(=O)C(C)(CO)CO)[C@H](OC)C2)CC(=O)[C@H](C)/C=C(\C)[C@@H](O)[C@@H](OC)C(=O)[C@H](C)C[C@H](C)\C=C/C=C/C=C/1C,-6.15% (active),0.892% (active),33.1%,42.7%,5.53% (active),23.8%,41.6%,34.1%
Cc1ccc(-c2cc3c(SCC(=O)Nc4cc(C(F)(F)F)ccc4Cl)nccn3n2)cc1,101%,81.2%,38.7%,18.2%,14.7%,14.7%,19.5%,–
C=CC[n+]1c(/C=C2\Sc3ccccc3N2C)sc(-c2ccccc2)c1-c1ccccc1,5.7% (active),11.9%,5.39% (active),22.1%,6.39% (active),12%,29.4%,14%
NC(=O)c1c(OCc2c(F)cc(Br)cc2F)nsc1NC(=O)NCCCCN1CCCC1,-45.1% (active),-51.2% (active),-58.9% (active),-60.5% (active),1.88% (active),-37.9% (active),-13.8% (active),-4.19% (active)
CCN1CCN(Cc2ccc(NC(=O)Nc3nc(-c4cc(OC)c(OC)c(OC)c4)cs3)cc2C(F)(F)F)CC1,-23.9% (active),45.3%,-51.4% (active),3.34% (active),-15.2% (active),-58% (active),-36.6% (active),-56.8% (active)
CN1CCC(CNc2ccc3ncc(-c4cccc(OC(F)(F)F)c4)n3n2)CC1,-79.5% (active),-0.185% (active),-95.8% (active),-61.9% (active),-49.5% (active),-75.1% (active),-84.4% (active),-1.37% (active)
CCCCCCCC(=O)SCC/C=C/[C@@H]1CC(=O)NCc2cccc(n2)C2=N[C@@](C)(CS2)C(=O)N[C@@H](C(C)C)C(=O)N1,-7.49% (active),41.4%,19.6%,69.3%,28.3%,2.91% (active),12.6%,24.9%
CC(C)(C)OC(=O)N1CCC(O)[C@@H](O[Si](c2ccccc2)(c2ccccc2)C(C)(C)C)[C@H]1/C=C/c1ccccc1 (some centres not stated),21.4%,63%,57.4%,50.9%,36.6%,24.9%,44.8%,47%

SMILES,growth (T-47D breast),growth (BT-549 breast),growth (MDA-MB-435 melanoma),growth (SW-620 colon),growth (MCF7 breast),growth (HCT-116 colon),growth (HCC-2998 colon),growth (KM12 colon)
Cc1cc2c(-c3nc4ccccn4c3NC34CC5CC(CC(C5)C3)C4)c(O)c(O)cc2c(O)c1-c1c(C)cc2c(-c3nc4ccccn4c3NC34CC5CC(CC(C5)C3)C4)c(O)c(O)cc2c1O,-0.388% (active),9.45% (active),16.5%,23.5%,12.3%,12%,31%,19.8%
COc1cc(NC2CCC(=O)N2c2ccc(Cl)cc2Cl)cc(OC)c1OC (configuration not stated),98.3%,109%,94.9%,96.8%,96.6%,97.1%,95.7%,97.7%
O=C(NOC[C@H](O)CO)c1ccc(F)c(F)c1Nc1ccc(I)cc1F,62.2%,80.4%,33%,18.5%,93.3%,11.5%,-15.9% (active),24.1%
CC1(C=O)NC(=O)NC1=O (configuration not stated),95.2%,91.4%,111%,101%,95.6%,90.5%,94.7%,108%
CC(=O)C(C(C)=O)C(c1ccccc1)C(C(C)=O)C(C)=O,102%,105%,104%,110%,90.2%,91.3%,106%,110%
CC(C)=CCc1cc2c(cc1O)C1=C(C(=O)C3=C(C1=O)S(=O)(=O)CCN3)C(C=C(C)C)O2 (configuration not stated),-2.63% (active),-73.6% (active),-52.6% (active),-18.9% (active),-50.7% (active),-24.8% (active),-66% (active),13.6%
OCCNC(=S)Nc1ccc(-c2nc(N3C[C@H]4CC[C@@H](C3)O4)c3cccn3n2)cc1,-22.5% (active),-8.04% (active),0.28% (active),11.6%,9.19% (active),22.6%,20.8%,12%
c1cc[n+](Cc2c3ccccc3cc3c2ccc2ccccc23)cc1,30.8%,10.4%,51%,57.4%,31.9%,58.1%,42.8%,35.9%
COc1cc(-c2nc(C(=O)NCC(=O)O)nn2-c2ccc(Cl)cc2)cc(OC)c1OC,99.5%,106%,108%,108%,96.3%,103%,100%,96.3%
CC(=O)c1c(C)c2cnc(Nc3ccc(N4CCNCC4)cn3)nc2n(C2CCCC2)c1=O,55.7%,50.5%,45.5%,27.3%,27.4%,10.6%,57.3%,11.3%
COc1cc2c(c(OC)c1)C1c3ccccc3NC(=O)N1CC2 (configuration not stated),44%,50.3%,-48.8% (active),20.5%,18.1%,30.6%,53.4%,26.2%
CCN(CCO)CCCOc1ccc2c(Nc3cc(CC(=O)Nc4cccc(F)c4)[nH]n3)ncnc2c1,19.6%,54.7%,11.1%,15.6%,6.03% (active),11.1%,4.66% (active),15.9%
NC1(c2ccc(-c3nc4ccn5c(=O)[nH]nc5c4cc3-c3ccccc3)cc2)CCC1,-70.4% (active),17%,27%,55%,12.2%,23.3%,33.6%,26.9%
S=C(NCc1ccc2c(c1)OCO2)N1CCN(c2ncnc3c2oc2ccccc23)CC1,1.12% (active),32.3%,19.3%,40.9%,18.7%,34.3%,57.4%,45.2%
CC(C)C1CCC(C)C(C2(C#N)C(N)=NC(N)=C2C#N)C1=O (configuration not stated),83.6%,98.8%,101%,102%,92.6%,99.2%,95.8%,92.9%

# Reference: PubChem BioAssay (NCI)
